How the values were obtained:
Assay in all cases: PBM binding z-score (relative to random genomic background probes); higher = stronger binding; sequences stand for … in GC…GCGATTGACAGCGTAGAATGAAGG
[1] = tested on: FXR:RXRa (NR concentration 270 nM, RXRa partner concentration 90 nM)
Procedure, shortened: (§1)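 Custom Agilent 4×180K protein-binding microarrays carried double-stranded probes. Their 34-nt variable regions held direct-repeat seeds, single-nucleotide variants, half-site ablations and random human genomic background sequences. Arrays were incubated 1 h with ligand-free nuclear receptor dimers in PBS pH 7.4, 2% milk, 0.02% Triton X-100, 1 mM DTT, 0.2 mg/mL BSA and 0.4 mg/ml salmon testes DNA. Antibodies against each partner (one per run) detected binding, and scanned fluorescence was regression-normalized. Binding z-scores use random background probes as reference.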

[2] = tested on: LXRa:RXRa (NR concentration 270 nM, RXRa partner concentration 90 nM)
Procedure, shortened: as §1

[3] = tested on: LXRa homodimer (NR concentration 270 nM)
Procedure, shortened: as §1

[4] = tested on: LXRb:RXRa (NR concentration 270 nM, RXRa partner concentration 90 nM)
Procedure, shortened: as §1

[5] = tested on: LXRb homodimer (NR concentration 270 nM)
Procedure, shortened: as §1

[6] = tested on: PPARa:RXRa (NR concentration 270 nM, RXRa partner concentration 90 nM)
Procedure, shortened: as §1

[7] = tested on: PPARg:RXRa (NR concentration 180 nM, RXRa partner concentration 90 nM)
Procedure, shortened: as §1

[8] = tested on: PPARg:RXRa 270nM:90nM, anti-RXR (NR concentration 270 nM, RXRa partner concentration 90 nM)
Procedure, shortened: as §1

[9] = tested on: PPARg:RXRa 30nM:10nM, anti-RXR (NR concentration 30 nM, RXRa partner concentration 10 nM)
Procedure, shortened: as §1

[10] = tested on: PPARg:RXRa 90nM:30nM, anti-RXR (NR concentration 90 nM, RXRa partner concentration 30 nM)
Procedure, shortened: as §1

[11] = tested on: PPARg:RXRa DBDmut IVT, anti-RXR (DBD mutation: RXRa K156A/R161A, NR concentration 270 nM, RXRa partner concentration 90 nM)
Procedure, shortened: as §1

[12] = tested on: PPARg:RXRa IVT, anti-PPARg (NR concentration 270 nM, RXRa partner concentration 90 nM)
Procedure, shortened: as §1

[13] = tested on: PPARg DBDmut:RXRa IVT, anti-PPARg (DBD mutation: PPARg1 K132A/R137A, NR concentration 270 nM, RXRa partner concentration 90 nM)
Procedure, shortened: as §1

[14] = tested on: PPARg DBDmut IVT, anti-PPARg (DBD mutation: PPARg1 K132A/R137A, NR concentration 270 nM)
Procedure, shortened: as §1

[15] = tested on: PPARg homodimer (NR concentration 180 nM)
Procedure, shortened: as §1

[16] = tested on: PXR:RXRa (NR concentration 270 nM, RXRa partner concentration 90 nM)
Procedure, shortened: as §1

[17] = tested on: PXR homodimer (NR concentration 270 nM)
Procedure, shortened: as §1

[18] = tested on: RARa:RXR (NR concentration 270 nM, RXRa partner concentration 90 nM)
Procedure, shortened: as §1

[19] = tested on: RARa homodimer (NR concentration 270 nM)
Procedure, shortened: as §1

[20] = tested on: RARb:RXRa (NR concentration 270 nM, RXRa partner concentration 90 nM)
Procedure, shortened: as §1

Sequence	PBM binding z-score [1]	PBM binding z-score [2]	PBM binding z-score [3]	PBM binding z-score [4]	PBM binding z-score [5]	PBM binding z-score [6]	PBM binding z-score [7]	PBM binding z-score [8]	PBM binding z-score [9]	PBM binding z-score [10]	PBM binding z-score [11]	PBM binding z-score [12]	PBM binding z-score [13]	PBM binding z-score [14]	PBM binding z-score [15]	PBM binding z-score [16]	PBM binding z-score [17]	PBM binding z-score [18]	PBM binding z-score [19]	PBM binding z-score [20]
ACTCGGAGGACAAAGGTCAGAGCGACGCCAGTGA	4.14	4.3	1.14	3.61	0.216	4.97	7.85	6.9	5.06	7.27	0.874	3.53	-0.107	-0.757	3.73	4.04	0.438	4.89	0.829	4.57
CTCGAAAGGTCGTGCTCAGCTGAGTATACCAAAC	4.95	3.96	-0.247	3.26	0.329	4.67	2.52	3.89	0.929	2.38	0.87	1.49	0.246	0.618	1.59	2.99	-0.206	3.49	0.13	3.72
ATATGTAGGTTATCGGGTGATTCAGTTTGCGCAT	0.87	1.16	0.949	1.33	0.879	3.39	5.08	5.04	2.59	4.28	7.59	7.22	2.9	2.24	1.51	1.07	1.12	0.995	1.96	1.15
AGAACGGGGGCACGCTGAGTTGATAGCAGAGTAG	2.62	2.67	0.116	4.87	6.59	4.42	4.48	4.86	2.39	4.05	4.63	6.15	9.13	9.69	2.35	3.72	1.03	2.98	0.451	3.1
AGAATGAGGTTATACGTAGATCAGGTAAGAAAGT	2.3	2.13	0.183	1.72	-0.0403	3.17	2.14	2.25	0.708	1.53	4.3	2.28	1.26	0.947	0.811	1.23	0.571	2	0.262	1.52
TCTGCTAGGTCAGTTGGTTAGCTAACGAGCTGCC	0.851	0.567	-0.601	0.643	0.257	1.05	0.0463	1.19	1.17	1.34	2.45	2.82	-0.493	-0.0218	-0.654	0.251	-0.819	0.432	-1.34	3.29
TTGCCTAGGTCATTCAGGGGCCAGTATAGAAAGC	5.14	3.97	0.809	2.93	0.902	3.51	2.07	2.24	0.187	1.52	1.9	2.33	0.195	-0.447	2.69	2.63	0.107	4.21	-0.129	3.93
ATCGAAAGGTCGTGAGGTGAGTAAACAGAAAGGC	5.42	3.82	0.314	3.14	0.648	5.03	3.9	4.4	1.22	2.97	0.111	2.34	1.06	0.746	1.39	2.84	0.0266	4.08	0.931	3.94
CCTCGGAGGGCAGAAGGTCAGAGCTGTCCGCTTT	1.58	1.92	-0.356	1.12	-1.06	2.48	0.613	2.48	-0.473	1.44	0.357	0.981	-1.69	-1.6	0.905	1.94	-0.405	2.53	-0.604	3.69
GCTATTAGTTGAAAGAGCAACCGAATGATTCTCG	-0.368	-0.335	-0.0598	-0.509	-0.535	0.321	0.704	1.95	0.137	1.51	0.238	-0.404	0.37	0.517	0.13	-0.39	-0.276	-0.118	0.294	-0.146
AGAATGAGGTTATACGCAGATCAGGGAAGAAAGT	2.11	2.13	-0.247	1.68	-0.102	3.39	1.58	2.01	0.827	1.45	2.73	2.31	1.31	0.997	0.831	1.14	0.481	1.59	0.675	1.52
GTTATTAGTTGAAAGGGCAACCGAATGATTCTCG	1.4	1.73	1.19	1.56	1.28	3.14	3.9	5.52	3.84	5.47	1.31	1.82	1.34	1.6	3.38	1.26	1.4	1.87	3.11	2.55
CCTAGTTGGTCAAGGTTACACACGCTATAGGTAC	1.22	1.09	0.67	1.4	0.618	1.79	1.82	2.2	0.763	1.81	1.65	2.24	1.11	1.66	2.04	1.19	1.09	1.6	1.63	1.99
CTTTACGGGTCACTCCAGGTTATAGCATCGGAGT	5.38	7.71	3.92	5.61	1.09	4.97	4.47	4.7	1.86	3.42	4.09	4.57	1.34	1.05	2.31	5.1	0.416	3.97	0.111	3.96
GCGACTGGGGCAAAGCAGGTTACAATAAGGTTGG	0.383	0.245	-0.467	0.623	-0.699	1.6	1.48	1.49	0.224	0.898	4.73	3.71	-0.466	-0.774	0.387	0.661	-0.376	0.904	-0.625	1.06
GCTATTAGTTGAAAGGGCAACCTAATGATTCTCG	0.451	0.673	0.238	1.08	-0.393	2.38	2.46	4.31	2.24	4.3	0.686	0.831	0.904	0.354	0.978	0.94	0.54	1.56	0.795	2.02
ATCGAAAGGTCGTGAGGTGAGAATACAGAAAGGC	5.69	4.09	0.3	3.37	0.293	5.61	4.61	4.58	1.99	3.09	0.36	2.7	1.67	0.86	1.7	3.16	0.322	4.19	0.587	4.13
CCGACTGGGGCAGAAAGGTCACCATACCATCCGG	3.52	3.99	1.97	3.56	-0.936	4.65	4.35	5.18	3.05	4.59	1.91	3.29	-0.398	-0.64	4.46	5.07	0.611	6.06	2.92	4.39
GCTATTAGTTGAAAGGTCAACCGAATGATTCTCG	5.42	6.07	4.71	5.26	1.55	5.77	7.71	6.96	6.56	7.52	1.5	3.85	0.539	0.804	3.47	5.54	1.29	6.55	1.86	4.97
ATATGTAGGTTAGATGGGGTCATTCAGACTAGGC	4.98	5.67	3.54	4.97	1.56	5.11	5.98	5.22	2.6	4.55	6.56	6.05	2.97	2.15	2.79	6.56	4.01	6.01	1.98	2.93
ATCGAATGGTCGACGAGGTGAGTATACACCGTTT	-0.323	-0.552	-0.816	-0.341	-0.342	-0.212	0.744	-0.273	0.119	-0.347	-0.664	0.567	-0.0586	-0.0219	-0.342	-0.323	-0.282	-0.136	-0.0822	0.37
TGAATGAGGTTAAAGATCAGCGAACGTGGCGTCG	2.99	2.46	-0.568	1.62	0.0932	4.55	5.87	6.26	5.47	6.67	2.09	3.38	1.34	0.131	0.5	1.89	-0.0611	2.82	-0.162	1.88
CCTATTGGGCCAAGGTCATTGATCAGTCAAAGCA	3.16	2.92	0.821	2.85	-0.34	3.83	2.79	3.83	1.37	3.21	1.98	2.52	-0.54	0.103	2.09	3.72	1.21	3.94	0.101	3.33
TCTAGTTGGTCACGGAGGCCACACACGACGGGTA	0.758	0.488	-0.0408	-0.0226	-0.0385	1.02	1.19	1.94	3.1	2.46	2.18	2.47	0.779	0.634	0.778	0.694	0.425	0.748	0.249	2.16
TCCTATAGGTAAAAGGTGAAAGTCGGTGTGGTAA	2.04	1.54	-0.461	1.82	-0.544	4.65	7.68	7.41	7.38	8.23	3.53	3.95	0.0451	0.327	1.1	1.66	0.259	2.87	0.703	1.85
CCTTACGGGTCACGATGTTATAGCACGACGAGCG	5.82	3.85	0.154	3.42	-0.0634	5.51	6.19	5.77	3.09	4.59	3.85	4.86	0.952	0.0806	2.01	3.41	0.295	4.22	0.866	4.39
TCTATTAGTTGAAGGGCAAGCGACGAGTCCGTTT	0.609	1.02	0.0576	0.863	0.193	1.04	0.0198	2.29	3.57	2.98	2.2	0.635	0.42	0.671	0.728	0.841	0.859	0.478	0.687	1.53
TAGCCTAGGTCAGATCGGGCCAGCATACGCTATA	2.37	0.982	-0.589	0.386	-0.807	1.52	0.739	0.901	-0.0521	0.135	0.377	1.4	-0.988	-0.801	0.0554	0.945	-0.628	1.3	-0.92	3.09

From the supplement of paper PMC6555819
